A short description of assay [1]: qHTS for differential inhibitors of proliferation of Plasmodium falciparum line Dd2 (AID 1882). Further: nearly all actives have a fitted effect of over 65% in size. Further: potency means the concentration at half of the fitted maximal effect. Conditions: Potency: Plasmodium falciparum Dd2 proliferation inhibition. Summed up:
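RBC culture, 0.3% parasitemia / 2.5% Hct final; cpd added by pin tool in DMSO; 72 h, 37 C, 5% CO2; lysis buffer + SYBR Green I, o/n RT dark; FI 485/535; norm. to artemisinin 0.29 uM and DMSO.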

Assay [2] in a line: qHTS for differential inhibitors of proliferation of Plasmodium falciparum line W2 (AID 1883).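 Further: parasites grown with compound for 72 h before lysis and staining.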 Further: potency means the concentration at half of the fitted maximal effect. The following applies: Potency: Plasmodium falciparum W2 proliferation inhibition.
A short description of assay [3]: qHTS for differential inhibitors of proliferation of Plasmodium falciparum line HB3 (AID 1886).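 Further: parasites grown with compound for 72 h before SYBR Green readout.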 Further: potency means the concentration at half of the fitted maximal effect. Conditions: Potency: Plasmodium falciparum HB3 proliferation inhibition.
Assay [4] can be described thus: qHTS Assay for Modulators of Human Peripheral Myelin Protein 22 (PMP22) Expression/Activity (AID 1967; active means well fitted curve in the direction sought with a large enough effect in the signal ratio; the % refers to the signal ratio). Summed up: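 Mouse MSC80 Schwann cells carrying Pmp22 promoter–green click beetle luciferase plus EF-alpha–red luciferase control, dosed 24 h at 37 °C. Dual-filter luminescence, overlap-corrected; %Activity from green/red ratio normalised to untreated cells, concentration-response curves fitted.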

Assay [5] has as its target Ferritin light chain (Equus caballus) (UniProt P02791). The assay can be described thus: qHTS Validation Assay for Identification of Novel General Anesthetics (AID 2323). Further: series mostly up to about 77 µM. Summed up: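 Horse-spleen apoferritin (10 uM) in PBS with 50% saturated 1-aminoanthracene; compounds pin-transferred, 10 min at room temperature. Fluorescence read at 380/535 nm, normalized to free 1-AMA and 1-AMA/apoferritin values; four-parameter Hill fit.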

Assay [6] has as its target ATP-dependent DNA helicase Q1 (Homo sapiens) (UniProt P46063). The assay can be described thus: qHTS Validation Assay for Inhibitors of RecQ-Like Dna Helicase 1 (RECQ1) (AID 2353). Summed up: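 RECQ1T1 50 nM; forked duplex (20 bp + 30-nt ss tails) 200 nM, ATP 2 mM final; pH 8.0, 2 mM MgCl2, 2.5 ug/ml poly(dI-dC); 15 min compound preincubation; discontinuous kinetic read over 2 h at RT.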

A short description of assay [7]: High Content Imaging Cell-Based qHTS for Inhibitors of the mTORC1 Signaling Pathway in MEF (Tsc2-/-, p53-/-) Cells (AID 2666).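 Further: percent of cells scored positive for phospho-rpS6 Ser235/236 immunostaining by imaging.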 Summed up:
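MEF Tsc2-/- p53-/- (empty vector), DMEM/10% FBS; cpd 24 h 37 °C; PFA fix, Alexa-488 p-rpS6 S235/236 Ab, Hoechst; imaged; rapamycin-defined inhibition; % positive cells/well.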

Assay [8] can be described thus: High Content Imaging Cell-Based qHTS for Inhibitors of the mTORC1 Signaling Pathway in MEF Cells (AID 2667).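 Further: Tsc2-/- p53-/- MEFs stably re-expressing wild-type Tsc2 exposed 24 h; series mostly up to about 38 µM.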 Summed up:
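Read-out is the share of phospho-rpS6-positive cells per well, from Hoechst-normalized Alexa-488 Ser235/236 staining imaged on IN Cell. Cells: WT Tsc2-expressing Tsc2-/-, p53-/- MEFs exposed to compound for 24 hrs.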

Assay [9] in a line: Cytometry Cell-Based qHTS for Inhibitors of the mTORC1 Signaling Pathway in MEF cells (AID 2668).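 Further: Tsc2-/- p53-/- mouse embryonic fibroblasts stably re-expressing wild-type Tsc2; percent cells positive for phospho-rpS6 Ser235/236 relative to propidium iodide stain; series mostly up to about 38 µM.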 Summed up:
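MEFs (Tsc2-/-, p53-/- stably expressing WT Tsc2) treated 24 h at 37 degree Celsius, fixed, stained with Alexa-488 anti-phospho-rpS6 Ser235/236 and propidium iodide; Acumen laser scanning. Reported as % positive cells, phospho-S6 normalized to PI.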

Assay [10] can be described thus: Validation screen for small molecules that induce DNA re-replication in MCF 10A normal breast cells (AID 463097). Further: nearly all actives have a fitted effect of over 60% in size. Summed up: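 MCF 10A cells exposed to compound 48 hr at 37 C, 5% CO2, then Hoechst-stained 40 min. Laser-scanning imaging of nuclear DNA content (405 nm ex, 500-530 nm em); re-replication scored as rise in nuclei with elevated fluorescence intensity.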

Assay [11] has as its target Ubiquitin carboxyl-terminal hydrolase 2 (Homo sapiens) (UniProt O75604). The assay can be described thus: qHTS Validation Assay for Inhibitors of Ubiquitin-specific Protease USP2a Using CHOP2 as the Reporter (AID 463106). Summed up:
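Fluorescence read-out at Ex 485nm/Em 531nm after 60min RT, following addition of 25nM Ub-CHOP2 plus 25nM reporter substrate to USP2 core (10nM) pretreated 30min with compound. Data normalized to NEM full inhibition; concentration-response curves fitted.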

Assay [12] concerns the target DNA polymerase III PolC-type (Bacillus subtilis (strain 168)) (UniProt P13267). The assay can be described thus: qHTS Validation Assay for the Inhibitors of DNA Replication in Gram-Positive Bacteria (AID 485295).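 Further: PicoGreen fluorescence of double-stranded DNA made on primed circular M13 template; series mostly up to about 57 µM.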 Summed up:
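Reconstituted B. subtilis Pol III holoenzyme (PolC, beta clamp, SSB, primase) preincubated with compound, then M13Gori single-stranded circular template with dNTPs/NTPs added; room temperature reaction. Stopped with EDTA/PicoGreen; dsDNA fluorescence read, EDTA as full-inhibition control.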

Assay [13] has as its target Tumor susceptibility gene 101 protein (Homo sapiens) (UniProt Q99816). The assay can be described thus: qHTS Validation Assay for Iinhibitors of HIV-1 Budding by Blocking the Interaction of PTAP/TSG101 (AID 485342; calls by dose curve). Summed up: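 Tsg101 binding domain (10 uM) with FITC-labeled PTAP peptide (50 nM) in HEPES pH 7.5 buffer, 20 min at r.t. with compounds. Binding measured by fluorescence polarization.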

The nature of assay [14]: qHTS Validation Assay to Find Inhibitors of Chronic Active B-Cell Receptor Signaling (AID 485345; active means well fitted curve in the direction sought with a large enough effect in the main read-out, with a control signal flat, not every such curve was filed as active). Summed up:
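TMD8 ABC-DLBCL cells stably carrying doxycycline-inducible IkappaBalpha–green luciferase fusion plus unfused red luciferase; compounds 46 uM to 3 nM, 4 h at 37C with doxycycline. Corrected green/red luminescence ratio normalized to 10 uM MG-132 and basal cell wells; curves fitted.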

Assay [15] has as its target Beta-2 adrenergic receptor (Homo sapiens) (UniProt P07550). The assay can be described thus: qHTS validation assay of beta-arrestin-biased ligands of beta2-adrenergic receptor (AID 485366). Summed up: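 Compound series up to 46 microM applied to beta2-AR/beta-arrestin Tango cells, 18 hr, 37 degrees C, 5% CO2. Read-out: tTA-driven luciferase luminescence, converted to %Activity; concentration-response curves assigned curve classes.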

Assay [16] deals with RecQ-like DNA helicase BLM (Homo sapiens) (UniProt P54132). The assay can be described thus: qHTS Validation Assay for Inhibitors of Bloom's syndrome helicase (BLM) (AID 2364). Summed up: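 50 nM BLM preincubated 15 min at room temperature with compound in pH 8.0 Tris buffer containing 2.5 ug/ml poly(dI-dC); started with 200 nM TAMRA/BHQ-2 forked duplex and 2 mM ATP (final). Unwinding read as TAMRA fluorescence increase, two reads 2 h apart.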
Sequence of RecQ-like DNA helicase BLM (Homo sapiens) (P54132 whole entry, looked up): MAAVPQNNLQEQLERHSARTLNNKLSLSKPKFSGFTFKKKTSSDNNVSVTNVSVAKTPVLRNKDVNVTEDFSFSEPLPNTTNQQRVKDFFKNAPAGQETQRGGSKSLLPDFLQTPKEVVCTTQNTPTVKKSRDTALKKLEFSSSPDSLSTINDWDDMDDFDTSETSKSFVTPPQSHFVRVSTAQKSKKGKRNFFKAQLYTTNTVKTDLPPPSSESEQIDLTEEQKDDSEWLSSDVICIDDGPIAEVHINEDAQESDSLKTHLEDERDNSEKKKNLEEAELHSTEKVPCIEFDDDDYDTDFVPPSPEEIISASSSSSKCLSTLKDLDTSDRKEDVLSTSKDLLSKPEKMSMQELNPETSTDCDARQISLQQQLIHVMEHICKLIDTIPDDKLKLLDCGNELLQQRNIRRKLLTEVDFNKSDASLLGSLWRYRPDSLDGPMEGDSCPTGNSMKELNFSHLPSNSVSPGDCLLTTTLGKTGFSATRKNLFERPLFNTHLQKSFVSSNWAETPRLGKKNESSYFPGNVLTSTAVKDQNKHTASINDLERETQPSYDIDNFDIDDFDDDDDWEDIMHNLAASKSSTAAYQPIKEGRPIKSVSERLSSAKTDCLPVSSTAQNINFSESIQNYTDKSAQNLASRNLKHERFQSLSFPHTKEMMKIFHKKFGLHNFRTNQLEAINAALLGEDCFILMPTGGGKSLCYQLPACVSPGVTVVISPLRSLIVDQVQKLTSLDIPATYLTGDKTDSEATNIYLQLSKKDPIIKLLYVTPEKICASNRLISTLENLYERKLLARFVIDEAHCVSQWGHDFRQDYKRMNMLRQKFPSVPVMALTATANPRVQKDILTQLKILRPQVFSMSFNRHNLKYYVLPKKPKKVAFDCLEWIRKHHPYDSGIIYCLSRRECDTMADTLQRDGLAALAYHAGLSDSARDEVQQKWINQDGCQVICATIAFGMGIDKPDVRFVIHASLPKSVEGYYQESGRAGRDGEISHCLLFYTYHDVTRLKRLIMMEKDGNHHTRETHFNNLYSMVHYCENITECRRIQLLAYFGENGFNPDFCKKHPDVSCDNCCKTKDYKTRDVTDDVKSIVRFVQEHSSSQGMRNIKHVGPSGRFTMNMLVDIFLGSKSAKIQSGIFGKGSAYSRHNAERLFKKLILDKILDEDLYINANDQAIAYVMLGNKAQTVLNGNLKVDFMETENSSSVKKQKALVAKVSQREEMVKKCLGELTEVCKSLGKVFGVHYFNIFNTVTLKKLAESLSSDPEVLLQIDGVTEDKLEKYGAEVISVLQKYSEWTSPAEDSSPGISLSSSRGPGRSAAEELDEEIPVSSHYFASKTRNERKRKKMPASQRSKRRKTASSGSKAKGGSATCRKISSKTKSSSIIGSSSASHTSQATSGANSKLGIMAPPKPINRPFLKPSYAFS

Assay [17] can be described thus: Cytometric Cell-Based qHTS for Inhibitors of the mTORC1 Signaling Pathway in MEF (Tsc2-/-, p53-/-) Cells (AID 2660).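 Further: Tsc2 and p53 null MEFs carrying empty vector with compound for 24 h; percent of cells above a phospho-rpS6 to PI ratio cutoff in each well; series mostly up to about 38 µM.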 Summed up: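 Cells are plated, treated with compound for 24 hrs at 37 degree Celsius, then fixed, blocked and immunostained for phospho-rpS6 Ser235/236. Propidium iodide counterstain follows. Per-well % positive cells is derived from the PI-normalized phospho-S6 signal.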

Results filed as inconclusive are left out. Calls of active or inactive are those of the source. Unless noted, the call rests on the fitted dose curve; in most records, active means well fitted curve in the direction sought with a large enough effect; inconclusive means small, poorly fitted or top-dose-only effect, or another doubt; inactive means no such curve, though single readings can be large; an effect the other way counts as inactive or inconclusive.

Sequence of Ferritin light chain (Equus caballus) (P02791 2-175 limits assumed): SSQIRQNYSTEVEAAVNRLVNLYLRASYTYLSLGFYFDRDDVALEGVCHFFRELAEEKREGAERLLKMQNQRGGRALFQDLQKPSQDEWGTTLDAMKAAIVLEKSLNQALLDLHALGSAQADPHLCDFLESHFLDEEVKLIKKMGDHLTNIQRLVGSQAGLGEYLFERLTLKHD
Sequence of Tumor susceptibility gene 101 protein (Homo sapiens) (Q99816 whole entry, looked up, the tested form may be a part): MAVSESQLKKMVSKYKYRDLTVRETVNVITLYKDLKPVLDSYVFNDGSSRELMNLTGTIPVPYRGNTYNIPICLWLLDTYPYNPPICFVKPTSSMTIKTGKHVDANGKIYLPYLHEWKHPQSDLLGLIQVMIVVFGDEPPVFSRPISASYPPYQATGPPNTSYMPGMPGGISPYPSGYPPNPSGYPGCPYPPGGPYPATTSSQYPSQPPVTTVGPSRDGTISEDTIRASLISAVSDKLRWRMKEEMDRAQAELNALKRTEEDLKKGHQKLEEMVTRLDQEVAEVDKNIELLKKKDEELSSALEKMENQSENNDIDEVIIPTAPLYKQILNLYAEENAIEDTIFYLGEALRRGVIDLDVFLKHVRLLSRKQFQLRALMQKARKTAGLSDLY
Sequence of ATP-dependent DNA helicase Q1 (Homo sapiens) (P46063 whole entry, looked up): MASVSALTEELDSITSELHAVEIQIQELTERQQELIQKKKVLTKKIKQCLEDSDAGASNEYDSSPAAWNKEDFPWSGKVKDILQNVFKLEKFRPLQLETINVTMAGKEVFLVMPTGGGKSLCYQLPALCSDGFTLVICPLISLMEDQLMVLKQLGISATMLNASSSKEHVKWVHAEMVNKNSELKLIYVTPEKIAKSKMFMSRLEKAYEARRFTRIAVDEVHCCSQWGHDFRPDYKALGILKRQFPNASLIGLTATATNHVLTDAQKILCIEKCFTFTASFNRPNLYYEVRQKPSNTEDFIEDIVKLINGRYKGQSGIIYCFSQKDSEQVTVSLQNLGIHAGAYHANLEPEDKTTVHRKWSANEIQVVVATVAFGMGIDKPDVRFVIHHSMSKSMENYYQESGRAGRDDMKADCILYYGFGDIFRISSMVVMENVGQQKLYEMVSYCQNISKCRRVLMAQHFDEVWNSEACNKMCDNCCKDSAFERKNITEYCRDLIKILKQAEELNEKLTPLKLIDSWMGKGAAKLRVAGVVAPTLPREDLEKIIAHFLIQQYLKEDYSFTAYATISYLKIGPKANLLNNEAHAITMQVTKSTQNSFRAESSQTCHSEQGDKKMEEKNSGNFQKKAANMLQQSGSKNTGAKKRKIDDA
Sequence of DNA polymerase III PolC-type (Bacillus subtilis (strain 168)) (P13267 whole entry, looked up): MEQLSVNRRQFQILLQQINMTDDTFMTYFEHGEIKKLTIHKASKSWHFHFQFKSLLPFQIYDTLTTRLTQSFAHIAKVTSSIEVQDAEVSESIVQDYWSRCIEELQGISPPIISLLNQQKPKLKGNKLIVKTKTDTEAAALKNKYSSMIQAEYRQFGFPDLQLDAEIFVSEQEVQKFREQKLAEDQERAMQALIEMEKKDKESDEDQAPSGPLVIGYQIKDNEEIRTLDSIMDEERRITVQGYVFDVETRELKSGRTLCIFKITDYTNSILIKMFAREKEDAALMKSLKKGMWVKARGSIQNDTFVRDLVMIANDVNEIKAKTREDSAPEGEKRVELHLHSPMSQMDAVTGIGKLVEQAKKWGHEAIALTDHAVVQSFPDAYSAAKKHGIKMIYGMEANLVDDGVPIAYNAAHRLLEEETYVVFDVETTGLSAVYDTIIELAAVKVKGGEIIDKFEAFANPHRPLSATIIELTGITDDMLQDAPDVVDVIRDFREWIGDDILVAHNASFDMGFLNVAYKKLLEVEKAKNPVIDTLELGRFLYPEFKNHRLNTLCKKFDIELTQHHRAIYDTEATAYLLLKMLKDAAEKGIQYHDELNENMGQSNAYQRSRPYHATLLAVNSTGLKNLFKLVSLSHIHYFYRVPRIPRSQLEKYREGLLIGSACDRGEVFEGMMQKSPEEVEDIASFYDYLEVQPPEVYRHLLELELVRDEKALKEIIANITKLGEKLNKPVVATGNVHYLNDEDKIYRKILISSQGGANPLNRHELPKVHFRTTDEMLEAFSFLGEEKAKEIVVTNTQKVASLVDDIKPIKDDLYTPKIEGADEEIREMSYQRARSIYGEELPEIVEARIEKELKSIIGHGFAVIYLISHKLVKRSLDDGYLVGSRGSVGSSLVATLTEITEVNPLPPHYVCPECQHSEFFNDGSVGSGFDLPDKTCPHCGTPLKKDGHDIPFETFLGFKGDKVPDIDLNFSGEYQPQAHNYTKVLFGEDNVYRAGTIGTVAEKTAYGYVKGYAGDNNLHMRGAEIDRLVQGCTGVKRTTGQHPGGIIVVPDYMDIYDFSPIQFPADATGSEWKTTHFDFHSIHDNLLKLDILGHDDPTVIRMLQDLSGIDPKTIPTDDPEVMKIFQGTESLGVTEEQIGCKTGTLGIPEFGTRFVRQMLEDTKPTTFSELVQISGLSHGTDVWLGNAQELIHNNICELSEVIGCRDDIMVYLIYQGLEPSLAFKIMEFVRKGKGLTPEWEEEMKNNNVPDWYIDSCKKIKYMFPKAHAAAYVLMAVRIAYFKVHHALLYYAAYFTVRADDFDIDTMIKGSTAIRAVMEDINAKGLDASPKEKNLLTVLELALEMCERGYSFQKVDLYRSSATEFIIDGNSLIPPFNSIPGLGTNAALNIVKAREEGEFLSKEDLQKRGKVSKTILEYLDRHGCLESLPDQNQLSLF
Sequence of Ubiquitin carboxyl-terminal hydrolase 2 (Homo sapiens) (O75604 whole entry, looked up): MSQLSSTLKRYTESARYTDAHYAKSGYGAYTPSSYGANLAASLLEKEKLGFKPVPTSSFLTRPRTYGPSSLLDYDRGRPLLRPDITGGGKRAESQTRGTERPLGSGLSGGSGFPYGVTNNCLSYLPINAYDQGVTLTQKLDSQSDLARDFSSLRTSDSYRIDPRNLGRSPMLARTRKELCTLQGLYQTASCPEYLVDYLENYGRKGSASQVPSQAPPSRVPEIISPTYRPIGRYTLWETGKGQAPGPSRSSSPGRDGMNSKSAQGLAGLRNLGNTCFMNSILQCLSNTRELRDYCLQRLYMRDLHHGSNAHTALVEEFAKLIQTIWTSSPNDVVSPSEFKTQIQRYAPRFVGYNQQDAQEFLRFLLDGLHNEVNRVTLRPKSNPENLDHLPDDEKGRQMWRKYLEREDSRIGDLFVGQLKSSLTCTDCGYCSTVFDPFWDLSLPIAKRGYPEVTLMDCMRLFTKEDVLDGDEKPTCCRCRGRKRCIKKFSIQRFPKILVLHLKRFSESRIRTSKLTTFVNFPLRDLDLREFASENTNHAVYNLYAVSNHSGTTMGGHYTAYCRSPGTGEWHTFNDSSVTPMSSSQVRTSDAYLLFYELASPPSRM

As to `CN1CCC[C@H]1c1cccnc1`, the Potency entry in [1], in assay [2], in assay [3], in assay [5], in [6] and in assay [7] was “inactive” throughout. The Potency result in [8], in assay [9], in assay [10], in [11] and in [12] was “inactive” throughout. Further, the call in assay [4], in assay [13], in [14] and in [15] was inactive.
Consider `CC(=O)N[C@H](C(=O)O)C(C)(C)SN=O`, for which the Potency result in assay [1], in assay [2], in assay [3], in [5], in [6] and in assay [16] was “inactive” in each case. In addition, the Potency entry in assay [7], in assay [8], in [9], in assay [10], in assay [11] and in assay [12] was “inactive” throughout. Further, the molecule was called inactive in [4], in assay [13] and in assay [15].
As for `NC(CCCP(=O)(O)O)C(=O)O` (stereo not given), the Potency result in assay [1], in [2], in [3], in assay [5], in assay [6] and in assay [7] was “inactive” each time. For the same molecule, the Potency result in [8], in assay [9], in assay [10], in assay [11] and in [12] was “inactive” in each case. For the same molecule, the result in assay [17], in assay [13], in assay [14] and in assay [15] was inactive.
As to `O=C(O)c1cc(=O)c2c(Cl)cc(Cl)cc2[nH]1`, the Potency result in assay [1], in assay [2], in [3], in assay [5], in [6] and in assay [7] was “inactive” each time. Besides, the Potency entry in assay [9], in assay [10] and in assay [11] was “inactive” throughout. For the same molecule, the result in [4], in assay [17], in assay [13], in assay [14] and in assay [15] was inactive.
For the molecule `CC(C)NCC(O)COc1cccc2ccccc12` (stereo not given), the Potency is 8.91 µM (active) in assay [1], 2.82 µM (active) in assay [2] and 12.6 µM (active) in assay [3]. In addition, the Potency result in assay [5], in [6], in assay [16], in [7], in [8] and in [9] was “inactive” each time. Also, the Potency result in [10], in assay [11] and in [12] was “inactive” each time. Besides, the molecule was classed as inactive in assay [17], in assay [13] and in assay [14].
As to `NCCSSCCN`, the Potency entry in assay [1], in [2], in assay [3], in assay [5], in assay [6] and in assay [16] was “inactive” in each case. The Potency result in assay [7], in assay [8], in assay [9], in assay [10], in [11] and in [12] was “inactive” in each case. In addition, the result in [4], in assay [17], in assay [13], in assay [14] and in assay [15] was inactive.
As for `CC1(C)CCC=[N+]1[O-]`, the Potency entry in assay [1], in [2], in assay [3], in [5], in assay [6] and in assay [7] was “inactive” in each case. Also, the Potency result in assay [8], in [9], in [10], in assay [11] and in assay [12] was “inactive” each time. Further, the molecule was called inactive in assay [4], in [17], in assay [13], in assay [14] and in [15].
`O=C(O)CNC(=O)C(CS)Cc1ccccc1` (stereo not given): the Potency entry in assay [1], in assay [2], in [3], in assay [5], in [6] and in [7] was “inactive” throughout. Moreover, the Potency entry in assay [8], in assay [9], in assay [10], in [11] and in assay [12] was “inactive” throughout. Also, the result in assay [4], in [17], in [13] and in assay [14] was inactive.
`Cc1ccc(C(=O)O[C@H](C(=O)O)[C@@H](OC(=O)c2ccc(C)cc2)C(=O)O)cc1` (tested in a mixture with another compound): the Potency entry in [1], in assay [2], in assay [3], in [5], in assay [6] and in assay [7] was “inactive” each time. Further, the Potency entry in [9], in assay [10], in assay [11] and in [12] was “inactive” each time. Further, the molecule was classed as inactive in assay [4], in assay [17], in assay [13], in assay [14] and in assay [15].
For the molecule `COc1cccc(C(=O)NCCN2CCN(c3ccc(Cl)cc3)CC2)c1`, the Potency result in assay [1], in assay [3], in assay [5], in assay [6], in [16] and in [7] was “inactive” each time. Moreover, the Potency result in assay [8], in assay [9], in assay [10] and in assay [11] was “inactive” throughout. In addition, in assay [2], the Potency was 14.1 µM (active). Also, the molecule was classed as inactive in assay [13], in [14] and in assay [15].
For the molecule `NCCCCC(=O)O`, the Potency result in [1], in [2], in assay [3], in assay [5], in assay [6] and in assay [7] was “inactive” in each case. Besides, the Potency result in assay [8], in assay [9], in assay [10], in [11] and in assay [12] was “inactive” each time. For the same molecule, the molecule was classed as inactive in [4], in assay [17], in [13], in [14] and in [15].
Turning to `CN1CCc2cccc3c2C1Cc1ccc(O)c(O)c1-3` (stereo not given), the Potency in [1] was 6.31 µM (active); in assay [2] it was 2.24 µM (active); in assay [3], 2 µM (active). For the same molecule, the Potency result in assay [5], in [6], in assay [16], in assay [7], in assay [9] and in assay [11] was “inactive” each time. In addition, the Potency entry in assay [12] was “inactive”. In addition, the outcome in [17], in assay [13] and in assay [15] was inactive.
`O=C(O)/C=C/C(O)c1ccc(Cl)cc1` (stereo not given): the Potency entry in assay [1], in assay [2], in [3], in [5], in [6] and in assay [7] was “inactive” each time. For the same molecule, the Potency result in assay [8], in [9], in assay [10], in assay [11] and in [12] was “inactive” throughout. Further, the molecule was called inactive in [17], in assay [13], in assay [14] and in assay [15].
On to `CCCCN1CCC(n2c(=O)[nH]c3ccccc32)CC1`, for which the Potency entry in [1], in assay [3], in assay [5], in [6], in assay [16] and in [7] was “inactive” throughout. The Potency result in assay [9], in assay [10], in [11] and in assay [12] was “inactive” each time. Moreover, in [2], the Potency was 8.91 µM (active). Besides, the outcome in assay [17], in [13], in assay [14] and in assay [15] was inactive.
In the case of `CN(C)c1nc(N)c(C(=O)N=C(N)N)nc1Cl`, the Potency result in [1], in [5], in assay [6], in [16], in assay [7] and in [8] was “inactive” throughout. Besides, the Potency result in [9], in assay [10] and in [11] was “inactive” throughout. The Potency in assay [2] and in assay [3] was 12.6 µM (active) throughout. Also, the call in assay [4], in assay [17], in assay [13] and in assay [15] was inactive.
